Screens as filed in PubChem BioAssay.
The list is not random: actives were taken first. Their share in the collection is about 19%.
Pf growth 96h – P. falciparum growth inhibition at 96 hour, primary screen for plastid delayed-death inhibitors | P. falciparum luciferase reporter growth, 96 h | Potency, µM (highest dose often 28.7 µM), usual class: inhibitors | 6.9% of 320,000 active | AID 504834
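P. falciparum expressing integrated firefly luciferase, in erythrocytes at 2% hematocrit, 0.05% parasitemia, incubated with compounds 96 h at 37 C, 5% CO2. Growth inhibition read as loss of luminescence; two-generation exposure targets delayed-death apicoplast inhibitors.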
Shiga toxin inh – blocks Shiga toxin action in Vero cells. inhibition, % at 38.7 µM. AID 2315. 9.2% of 290,000 active. Vero cells, Shiga toxin protein synthesis inhibition reporter; in the data active = inhibition mostly above about 28%, no sharp cut-off; inactive = mostly below about 43%
LASV entry inh – blocks Lassa virus binding to or entry into cells | Lassa virus pseudotype entry inhibition, cell reporter | 1.2% of 300,000 active | AID 540256 | Potency, µM (series often up to 37.9 µM), usual class: inhibitors; calls by dose curve; tested in HEK293 cells; note: nearly all actives have a fitted effect of over 50% in size
Pf growth 48h – inhibits P. falciparum growth in the first generation, 48 h; P. falciparum luciferase growth in erythrocytes, 48 h; Potency, µM (doses to about 28.7 µM), usual class: inhibitors; 5.9% of 310,000 active; AID 504832
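Parasite viability was followed by luminescence of a genomically integrated firefly luciferase. Cultures held 0.1% parasitemia at 2% hematocrit (final), incubated under 5% CO2 at 37 C.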
MARV entry inh – Marburg virus entry inhibition. Marburg virus pseudotyped entry inhibition, cell reporter. Potency, µM (doses to about 37.8 µM), most hits filed as inhibitors. 1.8% of 300,000 active. AID 540276; calls by dose curve; tested in HEK293 cells
Cycloheximide cs – affects cycloheximide protein synthesis inhibition readout, counter-screen; 12% of 300,000 active; cell reporter, cycloheximide protein synthesis inhibition counterscreen; max response, %; in the data active = max response mostly above about 13%, no sharp cut-off; inactive = mostly below about 14%; note: read at 38.3 µM for the half of the compounds with a filed dose
Hits are given with their value; – = inactive; ? = inconclusive; · = no result given; ! = a repeat was not active; [ ] = dose if it differs, or a comment. Unless noted, calls come from the whole dose curve; as a rule, active = well fitted inhibition curve with a large enough effect; inconclusive = small, poorly fitted or top-dose-only effect, or another doubt; inactive = no such curve, though single readings can be large or run the other way.

SMILES	Pf growth 96h	Shiga toxin inh	LASV entry inh	Pf growth 48h	MARV entry inh	Cycloheximide cs
Cc1cc(C)cc(NC(=S)Nc2ccc3cn[nH]c3c2)c1	–	–	–	–	–	–
CC1CCCCN1C(=O)N[C@@H](Cc1ccccc1)C(=O)O (some centres not stated)	–	–	–	–	–	–
CC(=O)c1ccc(N2CCN(C(=O)C3CCN(S(=O)(=O)c4c(C)noc4/C=C/c4ccccc4F)CC3)CC2)cc1	·	·	–	·	·	·
Cc1cc(C)n2nc(SCC3COc4ccccc4O3)nc2n1 (configuration not stated)	–	89	–	–	?	51
CCc1nc(N2CCN(C(=O)CCl)CC2)c2c3c(sc2n1)CC(C)CC3 (configuration not stated)	–	–	–	?	?	11
CC(=O)c1cccc(NC(=S)NC(=O)CC(C)(C)C)c1	–	–	–	–	–	20
CC12CCC(=O)N1C(C(=O)OCC(=O)Nc1ccc(S(N)(=O)=O)cc1)CS2 (configuration not stated)	–	–	–	–	–	–
CCC(C)(C)NC(=S)Nc1ccccc1C	?	–	·	10µM	·	–
O=c1nc(N2CCOCC2)nc(N/N=C/c2ccc3c(c2)OCO3)[nH]1	11.7µM	–	·	–	–	–
COc1cc2c(cc1OC)-c1nnc(C)n1C(C)(C)C2	–	–	–	–	–	–
Cn1ncc(Br)c1C(=O)N1CCCCCC1	–	–	–	–	?	–
Cn1nc2c3ccccc3n(Cc3ccccc3)c2nc1=S	–	121	–	–	?	41
Cc1ccc(OCC(=O)N(c2ccccn2)C2CCCCC2)c(C)c1	7.38µM	–	–	?	–	–
CCN(CC)CCCN(C(=O)c1ccco1)c1nc(-c2ccc(C)cc2)cs1	–	–	?	?	8.91µM	–
CCO/C=C1\C(=O)N(c2ccccc2)C(=O)c2ccccc21	–[5.75 µM]	69.4	–	–	–	40.4
Cc1sc2ncnc(NCc3ccccc3)c2c1C	?	–	–	–	–	–
Cc1cc(NS(=O)(=O)c2ccc(NC(=O)Nc3cccc(Cl)c3)cc2)no1	–	–	–	–	?	–
COc1cccc(CNC(=O)CCc2c(C)nn(-c3ccc(N4CCOCC4)nn3)c2C)c1	·	·	–	·	·	·
C=CCOC(=O)C1=C[C@@H](C2CCCCC2)C[C@@H](OCc2ccc(CO)cc2)O1	?	–	·	?	·	–
c1ccc2[nH]c(CN3CCOCC3)nc2c1	·	–	–	–	–	–
O=C(N/N=C/c1cccnc1)c1cc(-c2ccccc2)nc2ccccc12	?	–	–	·	3.98µM	–
Oc1ccc2[nH]cc(CCCCN3CC=C(c4ccccc4)CC3)c2c1	4.3µM	·	·	4.3µM	·	·
N=c1c2c(ncn1Cc1ccco1)Oc1c(ccc3ccccc13)C2c1ccccc1 (configuration not stated)	?	18	?	15µM	?	23
CC(C)(C)N1CC(c2nc3ccccc3n2CCOc2ccccc2)CC1=O (configuration not stated)	5.9µM	–	–	·	–	–
O=C(NN1CCOCC1)c1cc(-c2ccc(Br)s2)nc2ccccc12	–	–	·	–	·	–
SMILES	Pf growth 96h	Shiga toxin inh	LASV entry inh	Pf growth 48h	MARV entry inh	Cycloheximide cs
COc1ccccc1/C=N/NC(=Nc1ccc(C)cc1)c1nc2ccccc2s1	–	183.9	·	–	–	52.8
Cc1ccc2nc(N3CCN(Cc4nnnn4Cc4ccccc4)CC3)c(C#N)cc2c1	–	–	?	?	–	–
Cc1c(-c2cccs2)[n+](=O)c2c(n1[O-])CCCCC2	10.4µM	–	–	–	–	–
CCNC(=O)COc1ccc(Br)cc1Cl	–	60	–	–	–	28
c1cnc2nc(CSc3ncn[nH]3)cn2c1	–	–	·	–	–	–
COc1cccc(NC(=O)c2cc3ccccc3oc2=O)c1	?	·	·	–	·	42
CC(=O)Nc1nnc(SCc2ccc(F)cc2)s1	–	–	–	–	–	39
CC(C)(C)c1ccc(C(=O)Nc2cccc([N+](=O)[O-])c2)cc1	?	96	?	–	?	86
FC(F)Oc1ccc(NC(=S)Nc2ccc3cn[nH]c3c2)cc1	–	–	–	–	–	–
COc1ccccc1Nc1nc(N)nc(CSC(=S)N2CCCCC2C)n1 (configuration not stated)	?	43	–	?	–	43
C=CCn1c(SCC(=O)NC2CCCC2)nnc1-c1ccncc1	?	–	–	–	–	–
Cc1cccn2c(=O)c3cc(C#N)c(=NC(=O)c4cccs4)n(CC(C)C)c3nc12	–	–	–	–	–	–
Cc1ccc(OCCCn2cc(C#N)c3ccccc32)cc1	–	67.8	–	–	–	24.3
CN1CCN(C(=O)c2cc(Cl)ccc2NC(=O)c2ccc(Cl)cc2Cl)CC1	?	–	–	–	–	–
C=CCn1c(SCC(=O)N2CCc3ccccc3C2)nc2ccccc2c1=O	–	–	?	?	–	–
CC(C)C(=O)Nc1ccc2nn(-c3ccccc3)nc2c1	–[5.75 µM]	103	?	–	?	39
O=C(/C=C/c1cn(-c2ccccc2)nc1-c1cccs1)NCCN1CCOCC1	?	–	·	?	·	–
Nc1nc(Nc2ccccc2)nc2c1ncn2[C@@H]1O[C@@H](CO)[C@H](O)[C@H]1O	·	·	·	·	–	·
O=C1C=C(c2ccc3[nH]ccc3c2)C[C@@H](c2ccc(Cl)cc2)C1	4.65µM	·	·	2.62µM	·	·
NC(=S)N/N=C/c1coc2c(ccc3ccccc32)c1=O	–	–	–	–	–	23.9
COc1ccc(NC(=S)Nc2ccc(N(C)C(C)=O)cc2)cc1	–[1.15 µM]	–	–	–	–	–
O=C(CSc1nnc(-c2ccncc2)o1)c1cccc([N+](=O)[O-])c1	–	–	–	–	–	–
CCn1c(SCC(=O)c2cc(OC)ccc2OC)nnc1C1CC1	?	–	–	–	–	–
Cc1cc(NC(=O)c2ccc(C#N)cc2)on1	–	–	·	–	·	11
O=C(Nc1c2c(nn1-c1ccc(F)cc1)CSC2)c1ccc(S(=O)(=O)N2CCOCC2)cc1	–	–	–	?	–	–
SMILES	Pf growth 96h	Shiga toxin inh	LASV entry inh	Pf growth 48h	MARV entry inh	Cycloheximide cs
COc1ccc(OC)c(CNC(=O)c2cc3c(Cl)nc4ccccc4c3s2)c1	·	·	–	·	–	·
OC[C@@H](O)[C@H](O)C(/C=N/Nc1ccccc1)=N\Nc1ccccc1	–	–	–	–	–	28
Cc1ccc(S(=O)(=O)N2CCCC2CNC(=O)C(=O)NC2CC2)cc1 (configuration not stated)	?	·	–	–	–	·
Cc1ccc(/C=C2/NC(=O)N(Cc3ccccc3F)C2=O)s1	?	–	·	–	·	–
Cc1cnn(C(=S)NCCc2ccccc2)c1	·	77	–	–	–	34
CN(C)c1ccc(/C=C/c2c([N+](=O)[O-])c(=O)n(C)c(=O)n2C)cc1	–	–	·	–	·	–
CN1CCN(C(=O)Nc2ccc([N+](=O)[O-])cc2)CC1	–	–	·	–	·	–
COc1cccc(NC(=S)Nc2ccc(F)cc2)c1	–	–	–	–	–	–
